From PubChem BioAssay (Tox21)
Values without a mark were called inactive. Records with an inconclusive call do not appear. Entries that show only a call come without a potency. Activity calls are given as the source filed them. Unless noted, calls come from the whole dose curve.

Assays:
[1] = Nuclear factor erythroid 2-related factor 2/antioxidant responsive element (Nrf2/ARE) small molecule agonists: qHTS cell viability counter screen in human keratinocytes (AID 1919968; active = well fitted curve in the direction sought with a large enough effect in the repeat runs; an effect the other way counts as inactive or inconclusive; note: nearly all actives have a fitted effect of over 55% in size)
Procedure, shortened: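 KeratinoSens cells (HaCaT keratinocytes stably carrying an ARE-luciferase reporter) were seeded at 1,500 cells/well and rested 5 h at 37 C/5% CO2. They were then exposed to compounds in DMSO for 23 h. Viability was read by CellTiter-Fluor fluorescence after 1 h.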

[2] = Nuclear factor erythroid 2-related factor 2/antioxidant responsive element (Nrf2/ARE) small molecule agonists: luciferase reporter gene qHTS assay in human keratinocytes (AID 1919969); note: nearly all actives have a fitted effect of over 35% in size
[3] = molecular target: Gonadotropin-releasing hormone receptor (Homo sapiens) (UniProt P30968); test: Human gonadotropin-releasing hormone receptor (GnRHR) small molecule agonists, calcium flux assay in GnRHR-HEK293 cells (AID 1920063); note: nearly all actives have a fitted effect of over 35% in size
Gonadotropin-releasing hormone receptor (Homo sapiens), sequence (P30968 whole entry, looked up): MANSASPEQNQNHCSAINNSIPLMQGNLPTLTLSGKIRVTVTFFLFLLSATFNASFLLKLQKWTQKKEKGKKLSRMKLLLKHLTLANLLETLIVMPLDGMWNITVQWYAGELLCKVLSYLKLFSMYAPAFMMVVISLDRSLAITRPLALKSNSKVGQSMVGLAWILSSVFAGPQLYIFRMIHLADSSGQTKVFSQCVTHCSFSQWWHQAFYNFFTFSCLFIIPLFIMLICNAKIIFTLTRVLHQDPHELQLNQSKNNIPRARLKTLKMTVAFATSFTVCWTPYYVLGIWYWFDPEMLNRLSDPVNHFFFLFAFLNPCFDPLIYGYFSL
Procedure, shortened: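 HEK293 cells stably expressing human GnRHR were plated 18 h at 37 °C, loaded with calcium dye 1 h at 37 °C, then given compound in agonist mode; fluorescence (Ex/Em 480/540) read kinetically for 3 min at 1 s intervals.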

[4] = molecular target: KiSS-1 receptor (Homo sapiens) (UniProt Q969F8); test: Human kisspeptin (KISS1R) small molecule agonists, calcium flux assay in KISS1R-HEK293 cells (AID 1920064; active = well fitted curve in the direction sought with a large enough effect in the repeat runs; an effect the other way counts as inactive or inconclusive)
KiSS-1 receptor (Homo sapiens), sequence (Q969F8 whole entry, looked up): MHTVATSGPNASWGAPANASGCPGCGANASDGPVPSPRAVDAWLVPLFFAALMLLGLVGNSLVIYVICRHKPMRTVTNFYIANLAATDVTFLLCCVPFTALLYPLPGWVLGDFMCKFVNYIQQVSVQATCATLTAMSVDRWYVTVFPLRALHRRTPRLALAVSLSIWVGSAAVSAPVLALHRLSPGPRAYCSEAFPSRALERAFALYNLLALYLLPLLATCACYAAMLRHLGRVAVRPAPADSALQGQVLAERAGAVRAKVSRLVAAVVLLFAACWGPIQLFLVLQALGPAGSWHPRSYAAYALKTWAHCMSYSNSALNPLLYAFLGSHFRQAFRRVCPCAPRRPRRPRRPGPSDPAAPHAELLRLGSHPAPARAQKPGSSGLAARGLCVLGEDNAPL
Procedure, shortened: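 HEK293 cells stably expressing human KISS1R were plated 18 h at 37 °C, loaded with calcium dye for 1 h at 37 °C, then given compound by pin tool. Fluorescence (Ex/Em 480/540) was read kinetically for 3 min.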

[5] = G protein-coupled receptor (GPCR) small molecule agonists, calcium flux assay: HEK293 wild type cell line counter screen (AID 1920065)
Procedure, shortened: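 Cells were plated and cultured 18 h at 37 C/5% CO2, then loaded with calcium dye for 1 h at 37 C. Compounds in DMSO were pin-transferred in agonist mode, and fluorescence (Ex/Em 480/540) was read kinetically for 3 min at 1 s intervals.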

[6] = p53 small molecule agonists, cell-based qHTS assay with human liver microsomes (AID 1963577)
Procedure, shortened: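 Fluorescence of the beta-lactamase reporter in p53RE-bla cells, detected with LiveBLAzer substrate (2 h, room temperature, dark), served as the read-out after 16 h compound exposure at 37 C with human liver microsomes and NADPH, each 0.5 mg/mL final.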

[7] = p53 small molecule agonists, cell-based qHTS assay with rat liver microsomes (AID 1963578)
Procedure, shortened: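 Cells carrying a p53 response element–beta-lactamase reporter were plated and rested 5 h, then dosed with compound in DMSO plus rat liver microsomes and NADPH, each at 0.5 mg/mL final. After 16 h at 37 C, LiveBLAzer substrate was added for 2 h.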

[8] = p53 small molecule agonists, cell-based qHTS assay with human liver microsomes: qHTS cell viability counter screen (AID 1963579); note: nearly all actives have a fitted effect of over 45% in size; note: potency is the fitted concentration of half-maximal effect
Procedure, shortened: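 Cytotoxicity counter screen: p53RE-bla, 4,000 cells/well; 5 h settle, 37 C/5% CO2; cpd + HLM 0.5 mg/mL + NADPH 0.5 mg/mL (final); 16 h, 37 C; CellTiter-Glo, 30 min RT, luminescence.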

[9] = p53 small molecule agonists, cell-based qHTS assay with rat liver microsomes: qHTS cell viability counter screen (AID 1963580); note: nearly all actives have a fitted effect of over 45% in size
Procedure, shortened: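 Viability is assessed in parallel with the p53 reporter read: HCT-116 p53RE-bla cells receive compounds plus rat microsomes and NADPH (0.5 mg/mL final apiece), incubate 16 h at 37 C, and then CellTiter-Glo luminescence is recorded.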

[10] = p53 small molecule agonists, cell-based qHTS assay: qHTS cell viability counter screen (AID 1963581); note: nearly all actives have a fitted effect of over 45% in size
Procedure, shortened: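 p53RE-bla HCT-116 cells were exposed to compounds for 16 h at 37 C; after the beta-lactamase FRET read in the same wells, CellTiter-Glo was added and luminescence (intracellular ATP) read after 30 min at room temperature.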

[11] = p53 small molecule agonists, cell-based qHTS assay (AID 1963582; active = well fitted activation curve with a large enough effect in the signal ratio in the repeat runs, not every such curve was filed as active; the % refers to the signal ratio)
Procedure, shortened: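 p53RE-bla beta-lactamase reporter cells rested 5 h at 37 C/5% CO2, then received compounds in DMSO by pin transfer and were incubated 16 h at 37 C. LiveBLAzer B/G FRET substrate was loaded for 2 h at room temperature before fluorescence reading.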

[12] = molecular target: 5-hydroxytryptamine receptor 2A (Homo sapiens) (UniProt P28223); test: 5-hydroxytryptamine receptor 2A (HTR2A) small molecule antagonists, cell-based qHTS assay (AID 1963586); note: nearly all actives have a fitted effect of over 45% in size
5-hydroxytryptamine receptor 2A (Homo sapiens), sequence (P28223 whole entry, looked up): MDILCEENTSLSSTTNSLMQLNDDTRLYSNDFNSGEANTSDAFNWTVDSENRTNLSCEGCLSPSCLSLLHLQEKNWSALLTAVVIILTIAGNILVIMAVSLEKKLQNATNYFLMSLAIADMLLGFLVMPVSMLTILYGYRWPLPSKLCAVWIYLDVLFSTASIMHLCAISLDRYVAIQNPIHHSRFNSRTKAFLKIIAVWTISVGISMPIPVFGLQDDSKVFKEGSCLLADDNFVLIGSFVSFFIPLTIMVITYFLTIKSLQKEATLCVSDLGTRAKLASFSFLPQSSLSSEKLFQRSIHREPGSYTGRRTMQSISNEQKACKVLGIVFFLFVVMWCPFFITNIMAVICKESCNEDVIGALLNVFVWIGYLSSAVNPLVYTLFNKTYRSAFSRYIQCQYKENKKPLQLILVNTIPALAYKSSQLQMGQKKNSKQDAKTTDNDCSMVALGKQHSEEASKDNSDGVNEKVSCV
Procedure, shortened: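 Antagonist-mode intracellular calcium assay: DOI (4 nM) added after 5 min compound pre-incubation at room temperature to dye-loaded HTR2A-CHO cells. Fluorescence followed for 3 min, sampled every second.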

[13] = molecular target: 5-hydroxytryptamine receptor 2A (Homo sapiens) (UniProt P28223); test: 5-hydroxytryptamine receptor 2A (HTR2A) small molecule agonists, cell-based qHTS assay (AID 1963587); note: nearly all actives have a fitted effect of over 30% in size
Procedure, shortened: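 CHO cells stably expressing human HTR2A, plated 18 h, loaded with calcium dye 1 h at 37 C. Agonist mode: compounds added and intracellular calcium fluorescence recorded kinetically for 2 min at 1 sec intervals.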

[14] = molecular target: Muscarinic acetylcholine receptor M1 (Homo sapiens) (UniProt P11229); test: Cholinergic receptor muscarinic 1 (CHRM1) small molecule antagonists, cell-based qHTS assay (AID 1963588); note: nearly all actives have a fitted effect of over 40% in size
Muscarinic acetylcholine receptor M1 (Homo sapiens), sequence (P11229 whole entry, looked up): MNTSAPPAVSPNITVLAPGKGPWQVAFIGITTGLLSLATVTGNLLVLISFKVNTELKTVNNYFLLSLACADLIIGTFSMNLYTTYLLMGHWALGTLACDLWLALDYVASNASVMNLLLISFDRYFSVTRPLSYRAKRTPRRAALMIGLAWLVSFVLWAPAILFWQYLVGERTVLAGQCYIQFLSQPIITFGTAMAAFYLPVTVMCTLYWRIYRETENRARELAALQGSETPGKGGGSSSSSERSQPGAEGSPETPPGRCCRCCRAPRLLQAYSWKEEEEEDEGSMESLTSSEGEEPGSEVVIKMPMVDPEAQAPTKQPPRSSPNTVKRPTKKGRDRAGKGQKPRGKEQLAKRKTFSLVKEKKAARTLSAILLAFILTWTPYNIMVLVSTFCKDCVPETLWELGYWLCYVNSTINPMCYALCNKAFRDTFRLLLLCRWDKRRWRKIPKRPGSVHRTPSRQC
Procedure, shortened: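 CHRM1-CHO calcium-flux assay, antagonist mode. Cells were seeded 18 h, dye-loaded 1 h at 37 C and given compound for 5 min at RT, then acetylcholine was added at 50nM. FDSS fluorescence was read 3 min; 15 concentrations, three runs.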

[15] = molecular target: Muscarinic acetylcholine receptor M1 (Homo sapiens) (UniProt P11229); test: Cholinergic receptor muscarinic 1 (CHRM1) small molecule agonists, cell-based qHTS assay (AID 1963589); note: nearly all actives have a fitted effect of over 35% in size
Procedure, shortened: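 CHO cells stably expressing human CHRM1, seeded 18 h at 37 C/5% CO2, dye-loaded 1 h at 37 C, then given compound in agonist mode; intracellular calcium fluorescence read kinetically at 1 s intervals. Fifteen concentrations, three independent runs.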

[16] = cAMP Responsive Elements (CRE) small molecule agonists, cell-based qHTS assay (AID 1963590)
Procedure, shortened: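 CRE-bla HEK 293T cells in DMEM with 10% dialyzed FBS, NEAA, pyruvate and 25 mM HEPES were plated 18 h at 37 C/5% CO2, then exposed to compounds in DMSO for 3 h before LiveBLAzer B/G FRET substrate addition.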

[17] = cAMP Responsive Elements (CRE) small molecule antagonists, cell-based qHTS assay (AID 1963591; active = well fitted inhibition curve with a large enough effect in the signal ratio in the repeat runs, not every such curve was filed as active; the % refers to the signal ratio)
Procedure, shortened: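 CRE-bla HEK293T cells were plated 18 h at 37 °C/5% CO2, pinned with compound in DMSO, then stimulated with NKH477 at 0.25 uM final for 3 h. LiveBLAzer B/G FRET substrate was added and plates incubated 2 h at room temperature.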

[18] = molecular target: D(2) dopamine receptor (Homo sapiens) (UniProt P14416); test: Dopamine D2 receptor (DRD2) small molecule agonists, cell-based qHTS assay (AID 1963594); note: nearly all actives have a fitted effect of over 35% in size
D(2) dopamine receptor (Homo sapiens), sequence (P14416 whole entry, looked up): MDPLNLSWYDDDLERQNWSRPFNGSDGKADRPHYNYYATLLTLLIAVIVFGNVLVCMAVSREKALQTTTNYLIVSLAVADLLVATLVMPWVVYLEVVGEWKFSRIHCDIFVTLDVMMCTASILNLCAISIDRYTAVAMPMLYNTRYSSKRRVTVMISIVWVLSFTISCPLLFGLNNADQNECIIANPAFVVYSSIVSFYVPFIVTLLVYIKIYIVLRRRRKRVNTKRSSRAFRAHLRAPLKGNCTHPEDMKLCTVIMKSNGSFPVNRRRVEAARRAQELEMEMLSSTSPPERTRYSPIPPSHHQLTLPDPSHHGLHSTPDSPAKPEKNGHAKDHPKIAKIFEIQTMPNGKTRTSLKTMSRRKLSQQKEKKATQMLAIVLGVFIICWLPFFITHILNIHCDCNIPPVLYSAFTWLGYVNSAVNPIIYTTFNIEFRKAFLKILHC
Procedure, shortened: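 HEK293 cells stably expressing human DRD2, pre-treated with PDE inhibitor Ro20-1724 (0.1 mM final) and compound 10 min at room temperature, then stimulated with NKH477 (200nM […]) for 30 min. cAMP read by HTRF (665/620 nm).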

[19] = molecular target: D(2) dopamine receptor (Homo sapiens) (UniProt P14416); test: Dopamine D2 receptor (DRD2) small molecule antagonists, cell-based qHTS assay (AID 1963595; active = well fitted inhibition curve with a large enough effect in the signal ratio in the repeat runs, with a control signal flat; the % refers to the signal ratio)
Procedure, shortened: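 Antagonism was scored as restored cAMP in HEK293-DRD2 cells. These cells were stimulated with 200 nM NKH477 and 12 nM quinpirole for 30 min at room temperature, in the presence of 0.1 mM Ro20-1724.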

[20] = molecular target: Beta-2 adrenergic receptor (Homo sapiens) (UniProt P07550); test: Adrenergic beta2 receptor (ADRB2) small molecule antagonists, cell-based qHTS assay (AID 1963592); note: nearly all actives have a fitted effect of over 50% in size; note: potency is the fitted concentration of half-maximal effect; for activity change, negative = inhibition: series mostly up to about 92 µM
Beta-2 adrenergic receptor (Homo sapiens), sequence (P07550 whole entry, looked up): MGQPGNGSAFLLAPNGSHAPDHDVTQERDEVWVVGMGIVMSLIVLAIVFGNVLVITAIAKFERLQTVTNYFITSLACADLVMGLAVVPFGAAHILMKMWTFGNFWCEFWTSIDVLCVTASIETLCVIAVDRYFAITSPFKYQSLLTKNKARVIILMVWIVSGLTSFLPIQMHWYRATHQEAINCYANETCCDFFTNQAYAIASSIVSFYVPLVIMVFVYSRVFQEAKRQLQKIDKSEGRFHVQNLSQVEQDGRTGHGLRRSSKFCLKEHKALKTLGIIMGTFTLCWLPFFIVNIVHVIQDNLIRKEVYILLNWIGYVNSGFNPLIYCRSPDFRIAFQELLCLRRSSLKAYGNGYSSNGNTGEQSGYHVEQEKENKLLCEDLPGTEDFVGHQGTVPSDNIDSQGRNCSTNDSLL
Procedure, shortened: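 Cells (CHO, stable ADRB2 overexpression) incubated 18-20hr at 37C; compounds added from DMSO; agonist mix (1nM isoproterenol, 100uM IBMX, 25uM Ro-20-1724) added; 0.5hr RT; d2-cAMP and anti-cAMP-cryptate added; 1hr RT; 665/615 nm read.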

## Cc1cc(=O)[nH]c(=O)[nH]1
[1]
  Potency: inactive
[2]
  Potency: inactive
[3]
  Potency: inactive
[4]
  outcome: inactive
[5]
  outcome: inactive
[6]
  Potency: inactive
[7]
  Potency: inactive
[8]
  Potency: inactive
[9]
  Potency: inactive
[10]
  Potency: inactive
[11]
  Potency: inactive
[12]
  Potency: inactive
[13]
  Potency: inactive
[14]
  Potency: inactive
[15]
  Potency: inactive
[16]
  Potency: inactive
[17]
  Potency: inactive
[18]
  Potency: inactive

## c1cc[nH]c1
[1]
  Potency: inactive
[2]
  Potency: inactive
[3]
  Potency: inactive
[4]
  outcome: inactive
[5]
  outcome: inactive
[6]
  Potency: inactive
[7]
  Potency: inactive
[8]
  Potency: inactive
[9]
  Potency: inactive
[10]
  Potency: inactive
[11]
  Potency: inactive
[12]
  Potency: inactive
[13]
  Potency: inactive
[14]
  Potency: inactive
[15]
  Potency: inactive
[16]
  Potency: inactive
[17]
  Potency: inactive
[18]
  Potency: inactive
[19]
  Potency: inactive

## CC1(C)S[C@@H]2[C@H](NC(=O)C(C(=O)O)c3ccccc3)C(=O)N2[C@H]1C(=O)O (stereo partly specified)
[1]
  Potency: inactive
[2]
  Potency: inactive
[3]
  Potency: inactive
[4]
  outcome: inactive
[5]
  outcome: inactive
[6]
  Potency: inactive
[7]
  Potency: inactive
[8]
  Potency: 0.177 µM (active)
[9]
  Potency: inactive
[10]
  Potency: inactive
[11]
  Potency: inactive
[12]
  Potency: inactive
[13]
  Potency: inactive
[14]
  Potency: inactive
[15]
  Potency: inactive
[16]
  Potency: inactive
[17]
  Potency: inactive
[18]
  Potency: inactive
[19]
  Potency: inactive

## CCCCOCCOC(=O)c1cccnc1
[1]
  Potency: inactive
[2]
  Potency: inactive
[3]
  Potency: inactive
[4]
  outcome: inactive
[5]
  outcome: inactive
[6]
  Potency: inactive
[7]
  Potency: inactive
[8]
  Potency: inactive
[9]
  Potency: inactive
[10]
  Potency: inactive
[11]
  Potency: inactive
[12]
  Potency: inactive
[13]
  Potency: inactive
[14]
  Potency: inactive
[15]
  Potency: inactive
[16]
  Potency: inactive
[17]
  Potency: inactive
[18]
  Potency: inactive
[19]
  Potency: inactive

## C/C(=N\[Si](C)(C)C)O[Si](C)(C)C
[1]
  Potency: inactive
[2]
  Potency: inactive
[3]
  Potency: inactive
[4]
  outcome: inactive
[5]
  outcome: inactive
[6]
  Potency: inactive
[7]
  Potency: inactive
[8]
  Potency: inactive
[9]
  Potency: inactive
[10]
  Potency: inactive
[11]
  Potency: inactive
[12]
  Potency: inactive
[13]
  Potency: inactive
[14]
  Potency: inactive
[15]
  Potency: inactive
[16]
  Potency: inactive
[17]
  Potency: inactive
[18]
  Potency: inactive
[19]
  Potency: inactive

## C[C@H]1NCc2cc(-c3ccc4c(=O)c(C(=O)O)cn(C5CC5)c4c3OC(F)F)ccc21
[1]
  activity change, negative = cytotoxicity: 4.74% [at 19 µM]
[2]
  activity, positive = activation: -0.2% [at 19 µM]
[3]
  activity change: -2.08% [at 11.8 µM, active compounds read high]
[4]
  activation: -1.09% [at 15.8 µM]
[5]
  activation: -0.804% [at 11.8 µM]
[6]
  activation: -4.26% [at 13.5 µM]
[7]
  activation: 0.634% [at 13.6 µM]
[8]
  activity change, negative = cytotoxicity: -4.1% [at 13.5 µM]
[9]
  activity change, negative = cytotoxicity: 2.66% [at 13.5 µM]
[10]
  activity change, negative = cytotoxicity: -9.15% [at 13.5 µM]
[11]
  activation: -3.01% [at 13.5 µM]
[12]
  activity, negative = inhibition: 1.4% [at 12.7 µM]
[13]
  activation: -1.89% [at 15.9 µM]
[14]
  activity, negative = inhibition: 19.5% [at 12.6 µM]
[15]
  activation: -0.122% [at 15.8 µM]
[16]
  activation: -1.76% [at 19 µM]
[20]
  activity change, negative = inhibition: 10.3% [at 19 µM]
[18]
  activation: -2.66% [at 19 µM]
[19]
  activity change, negative = inhibition: -0.31% [at 18.9 µM]

## COc1cc2c(cc1OC)C(=O)C(CC1CCN(Cc3ccccc3)CC1)C2 (stereo unspecified)
[1]
  Potency: inactive
[2]
  Potency: inactive
[3]
  Potency: inactive
[4]
  outcome: inactive
[5]
  outcome: inactive
[6]
  Potency: inactive
[7]
  Potency: inactive
[8]
  Potency: inactive
[9]
  Potency: inactive
[10]
  Potency: inactive
[11]
  Potency: inactive
[12]
  Potency: inactive
[13]
  Potency: inactive
[14]
  Potency: inactive
[15]
  Potency: inactive
[16]
  Potency: inactive
[20]
  Potency: 18.8 µM (active)
[18]
  Potency: inactive
